Lassa entry: qHTS for Inhibitors of binding or entry into cells for Lassa Virus | Lassa virus pseudotyped entry inhibition, cell-based qHTS | Potency, µM (titrated, usually from 49.2 µM), most hits filed as inhibitors | 4.1% of 18,000 active
MARV entry inh: qHTS for Inhibitors of binding or entry into cells for Marburg Virus. 6.5% of 18,000 active. Potency, µM (series often up to 49.2 µM), usual class: inhibitors. AID 720532, 2013. Marburg virus pseudotype entry/binding inhibition, cell-based
Of the large screens only hits and unclear results are named; the others gave an inactive call; ! = not active in a repeat. Only some compounds are listed: those with a hit (about 8.6% of all), similar ones and a draw of the others. Calls come from the whole dose curve; tested in HEK293 cells.

CCOC(=O)CN1C(=O)CC(C[C@@H](O)C2C[C@@H](C)C[C@H](C)C2=O)CC1=O (some centres undefined)	none
CS(=O)(=O)Nc1ccc(-c2ccc3c(NC(=O)C4CC4)n[nH]c3c2)cc1	none
CO[C@H]1[C@@H](O)C[C@H](O[C@H]2[C@@H](O)C[C@H](O[C@H]3[C@@H](O)C[C@H](O[C@H]4CC[C@@]5(C)[C@H](CC[C@@H]6[C@@H]5C[C@@H](O)[C@]5(C)[C@@H](C7=CC(=O)OC7)CC[C@]65O)C4)O[C@@H]3C)O[C@@H]2C)O[C@@H]1C	Lassa entry inconclusive, MARV entry inh 7.1µM
CO[C@H]1C[C@H](O[C@@H]2/C(C)=C/C[C@@H]3C[C@@H](C[C@]4(CC[C@H](C)[C@@H](C5CCCCC5)O4)O3)OC(=O)[C@@H]3C=C(C)/C(=N/O)[C@H]4OC/C(=C\C=C\[C@@H]2C)[C@]43O)O[C@@H](C)[C@@H]1O	none
Oc1ccc(Cl)cc1CN1CCOc2c(O)cc(-c3nc4ccccc4s3)cc2C1	Lassa entry 1.6µM
C#CCN(C[C@H](NC(=O)OC(C)(C)C)C(C)C)S(=O)(=O)c1ccc(Br)cc1F	none
O=C1C[C@@H](c2ccccc2)[C@H](c2ccc(Br)cc2)O1	none
CCOC(=O)C1=CC2(CC)CCCN3CCc4c(n1c1ccccc41)C32 (centres undefined)	Lassa entry inconclusive
CCN1C(=O)NC(c2cccc(C(F)(F)F)c2)C(C(C)=O)=C1C (centres undefined)	none
Nc1nc(=S)c2ncn([C@H]3O[C@@H](CO)[C@@H](O)[C@@H]3O)c2[nH]1	Lassa entry inconclusive, MARV entry inh 2µM
N[C@@]1(C(=O)O)CN[C@@H](C(=O)O)C1	MARV entry inh 28µM
CC(=O)c1ccc([C@@H]2C=C[C@H](O)[C@@H](CO)O2)cc1	none
C=CCOC(=O)C(C(C)=O)[C@@H](NC(=O)OC)c1ccc2ccccc2c1 (some centres undefined)	none
C[C@H]1CCC[C@H](O)CCCCCc2cc(O)cc(O)c2C(=O)O1	none
C[C@H](NCc1ccccc1)c1ccccc1	none
COC(=O)Nc1nc2ccc(Oc3cccc(NC(=O)Nc4cc(C(F)(F)F)ccc4F)c3)cc2[nH]1	MARV entry inh inconclusive
O=C1OC2(CCCCC2)CC2=C1[C@H]1O[C@](c3ccsc3)(Cc3ccccc31)O2	none
COC(=O)[C@@H]1C[C@@]23C(=NN=C(SC)C2Nc2ccccc23)N1C(C)=O (some centres undefined)	none
COc1ccccc1-c1nc(NCc2cnc(C)cn2)c2ccccc2n1	none
CN1[C@@H](CC(=O)c2ccccc2)CCC[C@H]1C[C@H](O)c1ccccc1	Lassa entry inconclusive, MARV entry inh 28µM
O=C1N(Cc2ccc(F)cc2)c2ccccc2[C@@]12O[C@H](COc1ccccc1)CC1CCCC12 (some centres undefined)	none
COc1cc(C=C2CCC/C(=C\c3ccc(O)c(OC)c3)C2=O)ccc1O	Lassa entry 32µM, MARV entry inh inconclusive
CCN1C(=NCCCOC(C)C)N[C@@H](CCc2ccccc2)[C@H](C(=O)OC)[C@H]1C	none
COc1cc(/C=C/C(=O)CC(=O)/C=C/c2ccc(O)c(OC)c2)ccc1O	Lassa entry 32µM!, MARV entry inh inconclusive
Clc1ccc(-c2nn3ncccc3c2-c2ccnc(Nc3ccccc3)n2)cc1	MARV entry inh 6.3µM (no result: Lassa entry)
CCc1cc(OC)c(C[C@H](C)N)cc1OC	MARV entry inh inconclusive
COC(=O)[C@H]1[C@H]2C[C@@H]3c4[nH]c5cc(OC)ccc5c4CCN3C[C@H]2C[C@@H](OC(=O)/C=C/c2cc(OC)c(OC)c(OC)c2)[C@@H]1OC	MARV entry inh 10µM
Cc1nc(NCc2c(C)nn(C)c2Cl)sc1-c1ccn(CC2COc3ccccc3O2)n1 (centres undefined)	none
C[C@H]1O[C@@H](O[C@H]2[C@@H](O)C[C@H](O[C@H]3[C@@H](O)C[C@H](O[C@H]4CC[C@@]5(C)[C@H](CC[C@@H]6[C@@H]5C[C@@H](O)[C@]5(C)[C@@H](C7=CC(=O)OC7)CC[C@]65O)C4)O[C@@H]3C)O[C@@H]2C)C[C@H](O)[C@@H]1O	Lassa entry 4µM, MARV entry inh inconclusive
Oc1ccc2c(c1)[C@@]13CCCCC1[C@@H](C2)N(CC1CCC1)CC3 (some centres undefined)	Lassa entry inconclusive, MARV entry inh 10µM
CC(C)[C@@H]1CC[C@@H](C)C[C@H]1OC(=O)c1ccccc1O	none
CNC(C)CCC=C(C)C (centres undefined)	MARV entry inh inconclusive
COc1cc(C=O)ccc1O	none
CCC(C)CN1C(=O)NC(c2ccccc2)C(C(=O)OC)=C1C (centres undefined)	none (no result: Lassa entry)
C=CCN=C1NC(CCc2ccccc2)C(C(=O)OC)=C(C)N1CC (centres undefined)	MARV entry inh inconclusive
C#CCCCON=C1C[C@@H](O)[C@@H](O)[C@@H]2[C@H]3C(=O)N(C(C)(C)C)C(=O)[C@@H]3CC[C@H]12	none
C[C@@H]1CC[C@H]2C(=O)N(Cc3ccc(Cl)cc3)C[C@@H](O)CN2[C@H]1c1cccc(Br)c1	none
CCN(CC)CCNC(=O)c1ccc(NS(C)(=O)=O)cc1	none
C[C@H]1[C@@H](C(=O)N2CCCC2)CC(=NOCc2ccccc2)C(=NOCc2ccccc2)C[C@H]1c1ccccc1	none (no result: Lassa entry)
Nc1c2ccccc2nc2ccccc12	Lassa entry inconclusive, MARV entry inh 14µM
O=C1c2ccccc2C(=O)N1CCCC[C@]12Cc3c(ccc4ccccc34)[C@H](O1)c1c(cc(-c3ccccc3)oc1=O)O2	MARV entry inh inconclusive
CC(C)C[C@H](NC(=O)CNC(=O)[C@H](Cc1ccc(O)cc1)NC(=O)[C@H](CO)NC(=O)[C@H](Cc1c[nH]c2ccccc12)NC(=O)[C@H](Cc1cnc[nH]1)NC(=O)[C@@H]1CCC(=O)N1)C(=O)N[C@@H](CCCN=C(N)N)C(=O)N1CCC[C@H]1C(=O)NCC(N)=O (stereo in doubt)	none
C[C@]12O[C@H](C[C@]1(O)CO)n1c3ccccc3c3c4c(c5c6ccccc6n2c5c31)CNC4=O	Lassa entry 11µM, MARV entry inh 1µM

Screens (PubChem)
